A selection: hits, their analogues and other compounds. The true share with any hit is near 7.9%.
HCV inh: HCV inhibition | Huh7.5.1 HCVcc-Cre infection, luciferase reporter, 44 h | Potency, µM (titrated, usually from 41.8 µM), for the others: top-dose activity change, negative = inhibition, actives largely listed as inhibitors | actives 3.4% (n = 340,000) | AID 651820; active = well fitted inhibition curve with a large enough effect; inconclusive = small, poorly fitted or top-dose-only effect, or another doubt; inactive = no such curve, though single readings can be large or run the other way; note: potency is the fitted concentration of half-maximal effect
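Seed cells (1,000/well) for 4 h; treat with compound and infect with HCVcc-Cre, moi about 0.5. Incubate 44 h, then detect luciferase activity.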
HCMV antiviral: inhibitors of human cytomegalovirus | HFF cells, HCMV-luciferase reporter, 72 h; hits give low values | activity change, negative = inhibition, % at 57.5 µM | actives 4.5% (n = 410,000) | AID 1259415; in the data active = activity change below about -60%; inconclusive = no clear call, values can overlap the other calls; inactive = above about -39%
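Screen run at 2 compound doses on HFFs infected with reporter HCMV, MOI 1 PFU/cell. Luciferase activity from cell lysates at 72 h post infection gave inhibition relative to buffer-only and Salinomycin wells.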
FMDV inh: foot and mouth disease virus antiviral activity. actives 1.2% (n = 410,000). Potency, µM (top dose mostly 57.9 µM), without a hit: at the highest dose activity change, negative = inhibition, most hits filed as inhibitors. FMDV antiviral cell-based qHTS. AID 1159524; calls by dose curve; tested in HEK293T cells; note: read-out not given here; potency is the fitted concentration of half-maximal effect; nearly all actives have a fitted effect of over 45% in size
Lassa entry inh: inhibitors of Lassa virus binding or cell entry; AID 540256; Potency, µM (titrated, usually from 37.9 µM), without a hit: at the highest dose activity change, negative = inhibition, usual class: inhibitors; actives 1.2% (n = 300,000); Lassa virus pseudotype entry inhibition, cell reporter; calls by dose curve; tested in HEK293 cells; note: potency is the fitted concentration of half-maximal effect; nearly all actives have a fitted effect of over 50% in size
MARV entry inh: blocks Marburg virus binding to or entry into cells; Marburg virus pseudotyped entry inhibition, cell reporter; Potency, µM (titrated, usually from 37.8 µM), for the others: top-dose activity change, negative = inhibition, most hits filed as inhibitors; actives 1.8% (n = 300,000); AID 540276; calls by dose curve; tested in HEK293 cells; note: potency is the fitted concentration of half-maximal effect
Numbers without * were called inactive; [ ] = another dose, or the depositor's remark. % is set by controls: 0 for no effect and ±100 for the full control effect.

For CCCCCCSc1cccc(-c2nc3cc(C)ccn3c2NCc2ccccc2)c1 the results were HCV inh -21%, HCMV antiviral 55 and FMDV inh -25%.
For CC(C)c1ccc2c(c1)CC[C@H]1[C@](C)(CN)CCC[C@]21C the results were HCV inh inconclusive, HCMV antiviral -98* and FMDV inh inconclusive.
COc1ccc(C(=O)Nc2ccc(Cl)cc2C(=O)N2CCCC(C)C2)cc1 (stereo not drawn) was read as HCV inh inconclusive, HCMV antiviral -100*, FMDV inh 17%, Lassa entry inh -3% and MARV entry inh -10%.
Screening COc1cc(C(CC(=O)Nc2ccc(F)cc2F)N2Cc3ccccc3C2=O)cc(OC)c1OC (stereo not drawn) returned HCMV antiviral 6, FMDV inh 54% and Lassa entry inh 2%[46.1 µM].
Screening Cc1ccc(C(=O)c2cn(CC(=O)NC3CCCCC3)c3nc(C)ccc3c2=O)cc1 returned HCMV antiviral 6, FMDV inh -23% and Lassa entry inh -11%[46.1 µM].
`O=C(NCc1ccco1)c1ccc2c(c1)N(Cc1ccc(F)cc1)C(=O)c1ccccc1S2=O` (stereo not drawn) gave HCMV antiviral 9, FMDV inh -12%, Lassa entry inh -7%[46.1 µM] and MARV entry inh -5%[46.1 µM].
`COc1ccc(-c2sc3cc(OC)c(OC)cc3c2C#CCCO)cc1` gave HCV inh inconclusive, HCMV antiviral -18 and FMDV inh -23%.
Screening COC(=O)c1cc(C(=O)c2ccccc2)n2c(=O)/c(=C\N(C)C)sc12 returned HCV inh inconclusive, HCMV antiviral 0 and FMDV inh -17%.
COc1ccccc1-c1nn(CCC(=O)Nc2ccc(C)cc2)c2nc(C)cc(C)c12 was read as HCMV antiviral 20, FMDV inh -26%, Lassa entry inh -8%[46.1 µM] and MARV entry inh 0%[46.1 µM].
`CC(=O)Nc1ccc(N2CCOCC2)c(S(=O)(=O)Nc2ccccc2Cl)c1` gave HCMV antiviral -11 and FMDV inh 52%.
`CCc1nn(C(C)C(=O)NCCN2CCN(c3cccc(C)c3C)CC2)c(=O)c2cc3occc3n12` (stereo not drawn) gave HCV inh 1.8µM*, HCMV antiviral -11, FMDV inh 28µM*, Lassa entry inh -13% and MARV entry inh inconclusive.
Screening CC(=O)Nc1sc(N/N=C\c2ccccc2Cl)nc1-c1cccs1 returned HCV inh -18%, HCMV antiviral -83*, FMDV inh 20%, Lassa entry inh 0% and MARV entry inh -16%.
For Cc1cccc(C(=O)Nc2ccccc2OCc2cc(=O)n3ccccc3n2)c1 the results were HCMV antiviral 25, FMDV inh -3% and Lassa entry inh 19%[46.1 µM].
Screening CN(c1ccccc1)c1nc(N)c([N+](=O)[O-])c(Nc2cccc(F)c2)n1 returned HCV inh inconclusive, HCMV antiviral 14 and FMDV inh inconclusive.
`COc1ccc(-c2cc(OC)c3ccccc3n2)cc1` gave HCV inh inconclusive, HCMV antiviral 32, FMDV inh 24%, Lassa entry inh 14% and MARV entry inh -16%.
O=C1NC(=O)N(Cc2ccco2)C(=O)/C1=C/c1ccc(-c2cccc([N+](=O)[O-])c2)o1 was read as HCV inh 6%, FMDV inh 32µM*, Lassa entry inh 0% and MARV entry inh -12%.
`CCOC(=O)C1=C(C)N=C2SC(C(=O)OC)=CC(=O)N2C1c1ccc(OC)cc1` (stereo not drawn) gave HCV inh -1%, HCMV antiviral 6, FMDV inh 14µM* and MARV entry inh -27%[46.1 µM].
`COc1cccc(Cc2nc3ccccc3nc2SCC(=O)N2CCCCC2C)c1` (stereo not drawn) gave HCMV antiviral -38, FMDV inh -4% and Lassa entry inh 11µM*.
`Cc1cc(NC(=O)CCC(=O)N(c2ccccc2)C2(C(=O)NC3CCCCC3)CCCC2)no1` gave HCV inh inconclusive, HCMV antiviral -77*, FMDV inh -25%, Lassa entry inh inconclusive and MARV entry inh inconclusive.
Cc1ccc(C)c(N2CCN(C(=O)CN3CCSc4ccccc43)CC2)c1 was read as HCMV antiviral 14, FMDV inh 0% and Lassa entry inh inconclusive.
Cc1ccc(NC(=O)N2CCC(CN3CCCC3)CC2)c(C)c1 was read as HCMV antiviral -38, FMDV inh -5% and Lassa entry inh 13%[46.1 µM].
Cc1c(C)n(Cc2ccccc2)c2ncnc(Cl)c12 was read as HCV inh inconclusive, HCMV antiviral -88* and FMDV inh inconclusive.
For COc1ccc2nc(SCC(=O)NCc3ccc4c(c3)OCO4)[nH]c2c1 the results were HCV inh 6%, HCMV antiviral inconclusive, FMDV inh -16%, Lassa entry inh 2% and MARV entry inh -12%.
For CCOC(=O)Cn1c(=O)oc2cc(S(=O)(=O)Nc3cc(OCC)ccc3OCC)ccc21 the results were HCV inh 18%, HCMV antiviral 58, FMDV inh -14%, Lassa entry inh 0% and MARV entry inh inconclusive.
For CC(C)c1nc2ccc(C(=O)NCCCN3CCN(c4cccc(Cl)c4)CC3)cc2o1 the results were HCMV antiviral inconclusive, FMDV inh 0% and Lassa entry inh 3%[46.1 µM].
Screening COc1ccc2c(c1)OC(C)CN(CC(=O)NCc1cn[nH]c1-c1ccc(F)cc1)C2 (stereo not drawn) returned FMDV inh -9%.
CCOc1ccc(N2C(=O)CN(CC(=O)OC)C2=S)cc1 was read as HCV inh 11%, HCMV antiviral -69*, FMDV inh 14%, Lassa entry inh -1%[46.1 µM] and MARV entry inh 16%[46.1 µM].
For O=C(Nc1ccc(F)c(Cl)c1)c1ccc2c(=O)n3c(nc2c1)CCCCC3 the results were HCV inh 10µM*, HCMV antiviral -91*, FMDV inh -18%, Lassa entry inh inconclusive and MARV entry inh inconclusive.
Screening CCOc1ccc(NC(=O)c2cc(=O)c3cc(CC)ccc3o2)cc1 returned HCMV antiviral -14, FMDV inh 7%, Lassa entry inh 10%[46.1 µM] and MARV entry inh inconclusive.
Cc1[nH]c2ccccc2c1/C=C/c1nc2ccccc2c(=O)n1-c1cccc([N+](=O)[O-])c1 was read as HCV inh 8%, HCMV antiviral -86*, FMDV inh -15%, Lassa entry inh inconclusive and MARV entry inh inconclusive.
`COc1cccc(-n2c(=O)c3sc4ccccc4c3n(CC(=O)Nc3cccc(Cl)c3)c2=O)c1` gave HCMV antiviral 8, FMDV inh -5%, Lassa entry inh -4%[46.1 µM] and MARV entry inh 12%[46.1 µM].
COC1C(O)C(CO)OC1n1c(Br)nc2c(=O)[nH]c(N)nc21 (stereo not drawn) was read as FMDV inh -4%.
